This experiment is described as follows: small-molecule microarray binders of probe aLefty2, primary screen, biochemical, biotinylated probe, 635/667 nm fluorescence (AID 1094).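 Further: score merges spot fluorescence near 667 nm with spot signal-to-noise ratio.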 The conditions noted are these: higher = more signal.
Compound `COC(=O)[C@@]1(Cc2ccc(F)cc2)[C@H]2c3cc(C(=O)N(C)C)n(CCc4ccc(O)c(O)c4)c3C[C@H]2CN1C(=O)c1ccccc1` displayed a composite z-score of 0.534.

`[N-]=[N+]=Nc1ccccc1C[C@]1(C(=O)N2CCOCC2)N=C(c2ccc(OCCCO)cc2)O[C@H]1c1ccccc1N=[N+]=[N-]` gave a composite z-score of 0.166. Under `COCCOC(=O)N1C(=O)[C@@]2(c3cc(C#CCCO)ccc31)[C@H](c1ccc(OCCO)cc1)N1[C@H](c3ccccc3)[C@H](c3ccccc3)OC(=O)[C@H]1[C@@H]2C(=O)N1CCCCCCC1` stands 1.62; under `COC(=O)C(CC#Cc1ccc2c(c1)[C@]1(C(=O)N2)[C@H](c2ccc(OCCO)cc2)N2[C@H](c3ccccc3)[C@H](c3ccccc3)OC(=O)[C@H]2[C@@H]1C(=O)N1CCCCCCC1)C(=O)OC`, 1.54. `O=C1C[C@@](C(=O)O)(c2ccc([N+](=O)[O-])cc2)[C@@H](c2ccc(CO)cc2)N1C1CCCCC1` returned a composite z-score of 0.0909.

As to `C=CC[C@]1(C(=O)NCC(O)CO)COC(c2ccc(OCCCO)cc2)=N1` (stereo not given in full), the composite z-score worked out at 0.479. `C=C(COC)C(=O)CC[C@H](OC(=O)c1cccnc1)c1ccc(OCCO)cc1`: the composite z-score was -0.155. Under `C=CCNC(=O)[C@H]1[C@@H]2C(=O)O[C@@H](c3ccccc3)[C@@H](c3ccccc3)N2[C@@H](c2ccc(OCCO)cc2)[C@]12C(=O)Nc1ccccc12` stands -0.0785. Under `C=CC1c2cc(O)c(OC)cc2CCN1C` (stereo not given) stands 0.0112; under `CC1CC/C=C\[C@H]2OC34C=CCN(c5ccc(Cl)cc5)C(=O)[C@H]3N(CCCCCCO)C(=O)[C@]4(C)C2C(=O)O1` (stereo not given in full), -0.233; under `CCCC=C(CCC)[C@@H](NC(=O)c1ccc(C(F)(F)F)cc1)c1ccc(C(F)(F)F)cc1`, 0.315. Under `Cc1ccccc1C(O)C1C=CC2C(=O)N(c3ccccc3)C(=O)C2N1Nc1ccccc1` (stereo not given) stands 0.307; under `CCOC(=O)C[C@H]1[C@H](OC(=O)c2ccccc2-c2ccccc2)[C@@H](NC(=O)c2ccc3ccccc3c2)c2cc(OCCCO)ccc2N1C(=O)Cc1ccc(OC)cc1`, -0.281; under `COc1ccc(C(=O)Nc2ccc3c(c2)[C@@]2(O[C@H](CCO)[C@@H]([Si](C)(C)c4ccc(OC)cc4)[C@@H]2C)C(=O)N3Cc2ccccc2)cc1`, -0.0124. For `COCCOC(=O)N1C(=O)[C@@]2(c3cc(C#CCC(C(=O)OC)C(=O)OC)ccc31)[C@H](c1ccc(O)cc1)N1[C@H](c3ccccc3)[C@H](c3ccccc3)OC(=O)[C@H]1[C@@H]2C(=O)Nc1nc2ccccc2s1`, the composite z-score was determined as 0.0424.

For `C=C(COC)/C(=C/C[C@H](OC(C)=O)c1ccccc1OCCO)c1cc(C(=O)OC)ccc1OC`, the composite z-score is -0.0928. Under `O=C1[C@H]2C=C(I)[C@H](C[C@@H]2OCCCCCCO)[C@@]12CO2` stands -0.121; under `CCCCC(=C=CC[C@H](O)c1ccc(CO)o1)CCO`, -0.258; under `COc1ccccc1CN1C(=O)c2ccccc2[C@](Cc2ccccc2I)(C(=O)NCC(C)C)[C@@H]1c1ccc(CO)cc1`, 0.103. Compound `C=CCC(OC(C)=O)[C@@H]1[C@@H](N(Cc2ccc(-c3ccccc3)cc2)C(=O)c2cccc3ccccc23)c2cc(OCCCO)ccc2N1C(=O)Cc1ccc(OC)cc1` (stereo not given in full) displayed a composite z-score of 0.0748. Under `CC(C)N1C(=O)c2ccccc2[C@](C)(C(=O)NCC(F)(F)F)[C@@H]1c1ccc(CO)cc1` stands 0.146; under `O=C1NC(=O)C2C1C=CC(C(O)c1ccc([N+](=O)[O-])cc1)N2Nc1ccccn1` (stereo not given), -0.0218; under `CN1C(=O)C2C=CC(C(O)c3ccc(-c4ccccc4)s3)N(NC(=O)OC(C)(C)C)C2C1=O` (stereo not given), 0.367. `CN(C)CCCNC(=O)[C@@]1(C)c2ccccc2C(=O)N(Cc2ccc(OC(F)(F)F)cc2)[C@H]1c1ccc(CO)cc1` returned a composite z-score of 0.0239. `COCCCNC(=O)[C@@]1(CCS(=O)(=O)c2ccccc2)COC(c2ccc(OCCCO)cc2)=N1` yielded a composite z-score of 0.472. Under `COC(=O)[C@@]1(Cc2ccc(OC)cc2)[C@H]2c3cc(C(=O)N4CCCC4)n(Cc4ccc(C(F)(F)F)nc4)c3C[C@H]2CN1C(=O)c1ccccc1` stands 0.248; under `COC(=O)C(CC#Cc1ccc2c(c1)[C@]1(C(=O)N2)[C@H](c2ccccc2OCCO)N2[C@H](c3ccccc3)[C@H](c3ccccc3)OC(=O)[C@H]2[C@@H]1C(=O)N1CCc2cc(OC)c(OC)cc2C1)C(=O)OC`, -0.174. In turn, `COc1ccc(C(O)C2C=CC3C(=O)N(C)C(=O)C3N2N(c2ccccc2)c2ccccc2)cc1` (stereo not given) returned a composite z-score of 0.276. As for `COCCOC(=O)N1C(=O)[C@@]2(c3cc(C#CCC(C(=O)OC)C(=O)OC)ccc31)[C@H](C(=O)Nc1nc3ccccc3s1)[C@H]1C(=O)O[C@H](c3ccccc3)[C@H](c3ccccc3)N1[C@@H]2c1ccc(O)cc1`, the composite z-score is 0.0085. Under `CC(C)(C)N1CC=CC23O[C@@H]4C=CCCOC(=O)C4[C@H]2C(=O)N(CCCCCCO)[C@@H]3C1=O` (stereo not given in full) stands -0.171; under `O=C1C[C@@](C(=O)NCc2ccccc2)(c2ccc([N+](=O)[O-])cc2)[C@@H](c2ccc(CO)cc2)N1C1CCCCC1`, -0.206; under `Cc1ccc(S[C@]2(C(=O)NCc3ccccc3)CC(=O)N(Cc3ccccc3C(F)(F)F)[C@@H]2c2ccc(CO)cc2)cc1`, -0.154. Under `COCCOC(=O)N1C(=O)[C@@]2(c3cc(C#CCCO)ccc31)[C@H](C(N)=O)[C@H]1C(=O)O[C@H](c3ccccc3)[C@H](c3ccccc3)N1[C@@H]2c1ccccc1OCCO` stands 0.319; under `CC(C)=C1C(=O)C(c2ccccc2)=C2CN3C(=O)N(CCc4ccccc4)C(=O)[C@]3(C)[C@H]21`, 0.211. Then `CC(C)(C)OC(=O)CC[C@@]1(C(=O)NCCN2CCOCC2)N=C(c2ccc(OCCCO)cc2)O[C@@H]1c1ccccc1CN=[N+]=[N-]`, with -0.0152.

For the origin of these results see PubChem BioAssay.
